# Data reported in PMC7862700, “An all-to-all approach to the identification of sequence-specific readers for epigenetic DNA modifications on cytosine”.
# Columns and labels:
# Assay in all cases: DAPPL (digital affinity profiling via proximity ligation, sequencing); 10 mM Tris-HCl pH 7.5, 50 mM NaCl, 1 mM DTT, 4% glycerol, room temperature, 30 min; GST-TFs on glutathione beads, 16-mer random dsDNA library, 0.1% formaldehyde crosslink after washing; high values mean tight binding
# FLI1 = biological target: T1, FLI1 (Homo sapiens, UniProt Q01543 1-452); conditions: protein: recombinant; tags: N-terminal GST; dsDNA, one strand shown
# T1 sequence: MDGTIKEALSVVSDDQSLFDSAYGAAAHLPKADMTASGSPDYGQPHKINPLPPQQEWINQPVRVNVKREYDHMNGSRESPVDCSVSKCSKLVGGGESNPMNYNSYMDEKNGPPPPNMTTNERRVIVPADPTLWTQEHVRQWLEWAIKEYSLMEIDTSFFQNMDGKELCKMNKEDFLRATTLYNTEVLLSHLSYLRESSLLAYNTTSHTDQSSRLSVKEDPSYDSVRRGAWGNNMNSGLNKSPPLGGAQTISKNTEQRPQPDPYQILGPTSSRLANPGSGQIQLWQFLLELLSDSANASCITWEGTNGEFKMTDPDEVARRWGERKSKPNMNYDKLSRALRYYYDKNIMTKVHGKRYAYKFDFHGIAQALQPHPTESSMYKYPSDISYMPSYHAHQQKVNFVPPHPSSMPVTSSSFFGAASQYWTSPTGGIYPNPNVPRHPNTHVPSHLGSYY
# How it was run: (§1)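 Human transcription factors fused to GST were expressed in yeast, captured on glutathione beads, given DNA barcodes and pooled with a GST-only negative control. Pools were incubated with 200 nmole of a 16-mer random double-stranded DNA library in Tris/NaCl/DTT/glycerol buffer at room temperature for 30 min. They were then washed, crosslinked with 0.1% formaldehyde, proximity-ligated (BsaI/T4 ligase, 1 h, 37 °C), PCR-amplified and sequenced on an Illumina NextSeq500. Binding signal is each 6-mer's read frequency for a factor divided by its frequency for the GST control.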
# ELK1 = biological target: T2, ELK1 (Homo sapiens, UniProt P19419 1-428); conditions: protein: recombinant; tags: N-terminal GST; dsDNA, one strand shown
# T2 sequence: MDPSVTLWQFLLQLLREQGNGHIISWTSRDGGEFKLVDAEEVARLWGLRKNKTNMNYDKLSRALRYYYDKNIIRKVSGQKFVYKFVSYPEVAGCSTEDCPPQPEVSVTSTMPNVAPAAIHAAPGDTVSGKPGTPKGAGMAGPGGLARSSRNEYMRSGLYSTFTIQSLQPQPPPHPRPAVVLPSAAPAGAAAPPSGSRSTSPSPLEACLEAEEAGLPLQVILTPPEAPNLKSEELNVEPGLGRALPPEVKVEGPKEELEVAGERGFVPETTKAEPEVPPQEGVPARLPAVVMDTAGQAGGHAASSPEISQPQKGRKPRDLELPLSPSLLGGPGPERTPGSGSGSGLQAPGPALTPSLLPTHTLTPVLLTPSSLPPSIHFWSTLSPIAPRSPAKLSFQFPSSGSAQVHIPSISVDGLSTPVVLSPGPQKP
# How it was run: as §1
# GABPA = biological target: T3, GABPA (Homo sapiens, UniProt Q06546 1-454); conditions: protein: recombinant; tags: N-terminal GST; dsDNA, one strand shown
# T3 sequence: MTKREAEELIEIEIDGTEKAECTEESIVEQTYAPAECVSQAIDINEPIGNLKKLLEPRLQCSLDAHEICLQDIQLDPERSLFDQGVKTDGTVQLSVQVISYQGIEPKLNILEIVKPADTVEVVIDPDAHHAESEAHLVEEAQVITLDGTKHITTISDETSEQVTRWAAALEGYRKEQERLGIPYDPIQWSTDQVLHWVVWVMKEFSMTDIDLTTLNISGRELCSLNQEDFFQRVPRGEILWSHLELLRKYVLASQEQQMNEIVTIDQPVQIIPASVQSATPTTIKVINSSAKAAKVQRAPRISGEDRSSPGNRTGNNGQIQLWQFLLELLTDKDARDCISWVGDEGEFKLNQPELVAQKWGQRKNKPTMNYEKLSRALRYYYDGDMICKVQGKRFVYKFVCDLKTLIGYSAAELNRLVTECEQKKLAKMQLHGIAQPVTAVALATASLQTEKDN
# How it was run: as §1
# ERG = biological target: T4, ERG (Homo sapiens, UniProt P11308 1-479); conditions: protein: recombinant; tags: N-terminal GST; dsDNA, one strand shown
# T4 sequence: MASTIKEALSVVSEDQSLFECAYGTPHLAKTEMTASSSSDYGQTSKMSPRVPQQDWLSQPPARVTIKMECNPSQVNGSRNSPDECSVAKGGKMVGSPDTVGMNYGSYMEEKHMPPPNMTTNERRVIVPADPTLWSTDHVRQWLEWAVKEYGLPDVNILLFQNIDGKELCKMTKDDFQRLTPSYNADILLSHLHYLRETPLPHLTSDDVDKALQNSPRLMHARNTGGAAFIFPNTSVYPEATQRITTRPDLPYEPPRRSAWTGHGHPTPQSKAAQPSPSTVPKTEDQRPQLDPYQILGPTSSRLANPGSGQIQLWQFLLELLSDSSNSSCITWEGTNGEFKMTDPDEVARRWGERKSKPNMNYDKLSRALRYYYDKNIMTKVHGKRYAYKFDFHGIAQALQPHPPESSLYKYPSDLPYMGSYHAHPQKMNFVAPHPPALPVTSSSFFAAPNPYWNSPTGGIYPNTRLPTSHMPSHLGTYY
# How it was run: as §1
# ELF1 = ELF1 (Homo sapiens, UniProt P32519 1-619); conditions: protein: recombinant; tags: N-terminal GST; dsDNA, one strand shown
# ELF1, sequence (P32519 whole entry): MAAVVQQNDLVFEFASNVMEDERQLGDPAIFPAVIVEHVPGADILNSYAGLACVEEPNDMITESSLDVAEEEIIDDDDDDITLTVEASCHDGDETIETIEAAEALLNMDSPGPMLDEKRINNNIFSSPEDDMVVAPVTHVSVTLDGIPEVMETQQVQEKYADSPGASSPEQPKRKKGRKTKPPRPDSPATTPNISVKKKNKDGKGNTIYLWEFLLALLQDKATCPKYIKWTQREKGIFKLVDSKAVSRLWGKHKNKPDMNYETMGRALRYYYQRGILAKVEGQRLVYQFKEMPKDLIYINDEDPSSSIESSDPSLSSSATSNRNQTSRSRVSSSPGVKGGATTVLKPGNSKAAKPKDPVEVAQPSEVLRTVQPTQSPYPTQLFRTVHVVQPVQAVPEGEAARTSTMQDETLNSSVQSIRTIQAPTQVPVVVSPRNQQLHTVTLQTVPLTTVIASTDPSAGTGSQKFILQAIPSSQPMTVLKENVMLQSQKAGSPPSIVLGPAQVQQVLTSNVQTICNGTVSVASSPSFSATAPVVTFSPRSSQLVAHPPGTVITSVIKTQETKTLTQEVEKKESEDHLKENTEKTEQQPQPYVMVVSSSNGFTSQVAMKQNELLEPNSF
# How it was run: as §1
# EHF = biological target: T5, EHF (Homo sapiens, UniProt Q9NZC4 1-300); conditions: protein: recombinant; tags: N-terminal GST; dsDNA, one strand shown
# T5 sequence: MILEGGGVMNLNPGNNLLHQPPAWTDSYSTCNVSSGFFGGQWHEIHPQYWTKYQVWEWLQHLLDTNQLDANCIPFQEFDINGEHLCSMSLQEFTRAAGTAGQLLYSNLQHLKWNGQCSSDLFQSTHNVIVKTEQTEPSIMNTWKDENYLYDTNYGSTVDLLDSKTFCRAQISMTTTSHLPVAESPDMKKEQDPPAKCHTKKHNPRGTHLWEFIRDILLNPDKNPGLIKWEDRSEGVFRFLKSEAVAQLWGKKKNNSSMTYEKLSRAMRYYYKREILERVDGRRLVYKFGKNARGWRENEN
# How it was run: as §1
# SPI1 = SPI1 (Homo sapiens, UniProt P17947 1-270); conditions: protein: recombinant; tags: N-terminal GST; dsDNA, one strand shown
# How it was run: as §1
# SPIB = SPIB (Homo sapiens, UniProt Q01892 1-262); conditions: protein: recombinant; tags: N-terminal GST; dsDNA, one strand shown
# SPIB, sequence (Q01892 whole entry): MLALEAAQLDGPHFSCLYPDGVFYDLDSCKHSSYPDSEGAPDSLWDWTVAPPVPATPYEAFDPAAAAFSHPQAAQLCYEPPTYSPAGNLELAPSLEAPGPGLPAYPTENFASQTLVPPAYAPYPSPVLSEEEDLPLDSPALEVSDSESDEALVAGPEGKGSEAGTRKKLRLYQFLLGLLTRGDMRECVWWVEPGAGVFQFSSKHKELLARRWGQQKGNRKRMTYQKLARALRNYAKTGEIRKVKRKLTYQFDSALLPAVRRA
# How it was run: as §1
# ELK3 = biological target: T6, ELK3 (Homo sapiens, UniProt P41970 1-407); conditions: protein: recombinant; tags: N-terminal GST; dsDNA, one strand shown
# T6 sequence: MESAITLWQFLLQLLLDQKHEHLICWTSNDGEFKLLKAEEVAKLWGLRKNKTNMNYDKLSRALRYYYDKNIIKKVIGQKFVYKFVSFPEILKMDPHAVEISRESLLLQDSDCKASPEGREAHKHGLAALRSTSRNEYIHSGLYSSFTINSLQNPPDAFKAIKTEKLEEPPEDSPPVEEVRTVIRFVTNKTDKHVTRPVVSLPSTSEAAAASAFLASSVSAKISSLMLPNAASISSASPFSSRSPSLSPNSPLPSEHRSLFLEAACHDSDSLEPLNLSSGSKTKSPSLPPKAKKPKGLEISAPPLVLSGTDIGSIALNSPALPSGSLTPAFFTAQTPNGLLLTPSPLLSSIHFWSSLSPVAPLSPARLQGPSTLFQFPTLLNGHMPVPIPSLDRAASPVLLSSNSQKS
# How it was run: as §1
# FEV = biological target: T7, FEV (Homo sapiens, UniProt Q99581 1-238); conditions: protein: recombinant; tags: N-terminal GST; dsDNA, one strand shown
# T7 sequence: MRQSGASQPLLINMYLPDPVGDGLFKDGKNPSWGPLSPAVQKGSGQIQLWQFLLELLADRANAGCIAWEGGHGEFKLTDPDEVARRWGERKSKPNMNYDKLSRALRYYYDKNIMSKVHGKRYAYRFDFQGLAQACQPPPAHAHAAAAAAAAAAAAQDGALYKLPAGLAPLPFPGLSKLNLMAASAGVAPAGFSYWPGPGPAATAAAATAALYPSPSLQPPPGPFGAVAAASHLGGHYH
# How it was run: as §1
# ETV5 = ETV5 (Homo sapiens, UniProt P41161 1-510); conditions: protein: recombinant; tags: N-terminal GST; dsDNA, one strand shown
# ETV5, sequence (P41161 whole entry): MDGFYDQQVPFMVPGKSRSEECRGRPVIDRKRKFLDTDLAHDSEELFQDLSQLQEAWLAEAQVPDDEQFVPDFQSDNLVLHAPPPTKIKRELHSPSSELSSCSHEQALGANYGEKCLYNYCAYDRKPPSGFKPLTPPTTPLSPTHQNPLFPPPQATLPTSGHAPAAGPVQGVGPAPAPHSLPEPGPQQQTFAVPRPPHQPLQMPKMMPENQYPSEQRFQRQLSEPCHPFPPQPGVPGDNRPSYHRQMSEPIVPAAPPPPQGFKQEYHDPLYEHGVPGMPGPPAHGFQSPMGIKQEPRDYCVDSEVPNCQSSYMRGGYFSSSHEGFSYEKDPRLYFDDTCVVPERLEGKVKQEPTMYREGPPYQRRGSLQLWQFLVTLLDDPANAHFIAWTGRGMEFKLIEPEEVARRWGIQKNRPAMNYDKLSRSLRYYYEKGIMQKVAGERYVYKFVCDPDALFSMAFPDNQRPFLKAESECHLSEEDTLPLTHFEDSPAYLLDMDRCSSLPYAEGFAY
# How it was run: as §1
# HSF1 = HSF1 (Homo sapiens, UniProt Q00613 1-529); conditions: protein: recombinant; tags: N-terminal GST; chain copies: 3; dsDNA, one strand shown
# HSF1, sequence (Q00613 whole entry): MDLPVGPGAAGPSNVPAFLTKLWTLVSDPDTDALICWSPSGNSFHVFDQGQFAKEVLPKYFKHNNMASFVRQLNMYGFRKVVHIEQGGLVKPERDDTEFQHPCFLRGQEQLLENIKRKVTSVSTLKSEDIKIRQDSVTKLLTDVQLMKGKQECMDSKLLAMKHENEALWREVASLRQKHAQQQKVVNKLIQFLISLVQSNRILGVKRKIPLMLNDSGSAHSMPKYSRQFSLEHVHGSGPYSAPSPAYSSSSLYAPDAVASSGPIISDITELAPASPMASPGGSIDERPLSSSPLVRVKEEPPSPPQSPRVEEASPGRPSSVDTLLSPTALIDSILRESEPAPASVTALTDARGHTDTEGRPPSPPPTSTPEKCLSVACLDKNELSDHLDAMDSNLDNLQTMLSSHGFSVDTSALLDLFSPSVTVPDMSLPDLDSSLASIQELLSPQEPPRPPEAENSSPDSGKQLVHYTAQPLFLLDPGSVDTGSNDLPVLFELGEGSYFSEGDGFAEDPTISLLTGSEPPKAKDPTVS
# How it was run: as §1
# SPIC = biological target: T8, SPIC (Homo sapiens, UniProt Q8N5J4 1-248); conditions: protein: recombinant; tags: N-terminal GST; dsDNA, one strand shown
# T8 sequence: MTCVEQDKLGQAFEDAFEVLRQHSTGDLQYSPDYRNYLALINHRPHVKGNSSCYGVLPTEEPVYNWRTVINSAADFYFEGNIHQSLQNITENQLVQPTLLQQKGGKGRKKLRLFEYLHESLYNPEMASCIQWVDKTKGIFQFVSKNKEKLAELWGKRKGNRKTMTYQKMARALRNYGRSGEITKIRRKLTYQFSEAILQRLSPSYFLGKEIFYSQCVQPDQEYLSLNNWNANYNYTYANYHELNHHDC
# How it was run: as §1
# ELF4 = ELF4 (Homo sapiens, UniProt Q99607 1-663); conditions: protein: recombinant; tags: N-terminal GST; dsDNA, one strand shown
# ELF4, sequence (Q99607 whole entry): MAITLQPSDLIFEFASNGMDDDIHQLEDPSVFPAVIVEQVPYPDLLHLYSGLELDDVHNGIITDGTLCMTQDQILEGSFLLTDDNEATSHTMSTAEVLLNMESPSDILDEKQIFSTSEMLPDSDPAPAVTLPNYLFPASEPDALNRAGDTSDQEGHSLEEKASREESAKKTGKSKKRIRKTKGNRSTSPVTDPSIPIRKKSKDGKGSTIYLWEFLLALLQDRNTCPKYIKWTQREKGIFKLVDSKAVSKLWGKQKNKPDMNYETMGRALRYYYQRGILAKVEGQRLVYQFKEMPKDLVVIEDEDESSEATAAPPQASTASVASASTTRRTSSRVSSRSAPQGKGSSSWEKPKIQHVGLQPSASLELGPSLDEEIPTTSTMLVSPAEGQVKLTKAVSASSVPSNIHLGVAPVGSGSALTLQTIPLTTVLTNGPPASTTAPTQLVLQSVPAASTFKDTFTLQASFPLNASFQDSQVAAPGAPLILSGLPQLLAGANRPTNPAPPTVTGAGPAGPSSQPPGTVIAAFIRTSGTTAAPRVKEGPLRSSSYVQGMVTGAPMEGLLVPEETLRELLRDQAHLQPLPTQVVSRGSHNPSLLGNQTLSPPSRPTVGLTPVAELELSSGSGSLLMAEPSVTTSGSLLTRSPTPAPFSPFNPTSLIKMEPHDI
# How it was run: as §1
# ELK4 = biological target: T9, ELK4 (Homo sapiens, UniProt P28324-2 1-405); conditions: protein: recombinant; tags: N-terminal GST; dsDNA, one strand shown
# T9 sequence: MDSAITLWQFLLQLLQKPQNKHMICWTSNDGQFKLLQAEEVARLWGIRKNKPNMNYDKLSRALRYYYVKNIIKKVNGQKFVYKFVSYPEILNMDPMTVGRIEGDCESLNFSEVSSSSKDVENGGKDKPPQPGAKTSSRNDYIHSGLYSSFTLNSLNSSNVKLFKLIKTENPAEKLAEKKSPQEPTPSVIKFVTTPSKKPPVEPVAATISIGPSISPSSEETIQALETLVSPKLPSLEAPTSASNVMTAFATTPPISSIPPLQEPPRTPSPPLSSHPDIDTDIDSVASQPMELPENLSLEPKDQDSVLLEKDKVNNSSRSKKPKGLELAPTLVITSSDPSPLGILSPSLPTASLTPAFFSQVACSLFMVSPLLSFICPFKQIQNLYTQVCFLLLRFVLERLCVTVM
# How it was run: as §1
# ETV2 = biological target: T10, ETV2 (Homo sapiens, UniProt O00321 1-342); conditions: protein: recombinant; tags: N-terminal GST; dsDNA, one strand shown
# T10 sequence: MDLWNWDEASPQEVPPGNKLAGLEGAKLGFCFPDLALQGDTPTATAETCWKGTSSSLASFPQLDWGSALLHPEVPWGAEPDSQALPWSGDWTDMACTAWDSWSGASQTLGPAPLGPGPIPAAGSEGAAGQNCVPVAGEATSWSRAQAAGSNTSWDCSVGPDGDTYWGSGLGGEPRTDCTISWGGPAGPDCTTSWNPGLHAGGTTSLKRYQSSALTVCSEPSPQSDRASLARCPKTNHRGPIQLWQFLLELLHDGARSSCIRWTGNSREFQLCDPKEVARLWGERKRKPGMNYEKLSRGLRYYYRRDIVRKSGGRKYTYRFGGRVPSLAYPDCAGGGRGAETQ
# How it was run: as §1
# ELF3 = biological target: T11, ELF3 (Homo sapiens, UniProt P78545 1-371); conditions: protein: recombinant; tags: N-terminal GST; dsDNA, one strand shown
# T11 sequence: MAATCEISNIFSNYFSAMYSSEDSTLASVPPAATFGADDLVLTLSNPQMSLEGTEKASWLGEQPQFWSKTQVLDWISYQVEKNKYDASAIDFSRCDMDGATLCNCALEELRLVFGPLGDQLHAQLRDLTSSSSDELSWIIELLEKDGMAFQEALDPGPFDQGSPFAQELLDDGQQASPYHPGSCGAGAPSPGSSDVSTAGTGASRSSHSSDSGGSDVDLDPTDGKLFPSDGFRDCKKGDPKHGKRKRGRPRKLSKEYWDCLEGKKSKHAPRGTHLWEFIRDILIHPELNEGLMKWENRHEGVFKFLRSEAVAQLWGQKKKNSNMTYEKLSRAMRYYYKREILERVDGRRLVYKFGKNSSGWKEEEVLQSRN
# How it was run: as §1
# CRX = CRX (Homo sapiens, UniProt O43186 1-299); conditions: protein: recombinant; tags: N-terminal GST; dsDNA, one strand shown
# CRX, sequence (O43186 whole entry): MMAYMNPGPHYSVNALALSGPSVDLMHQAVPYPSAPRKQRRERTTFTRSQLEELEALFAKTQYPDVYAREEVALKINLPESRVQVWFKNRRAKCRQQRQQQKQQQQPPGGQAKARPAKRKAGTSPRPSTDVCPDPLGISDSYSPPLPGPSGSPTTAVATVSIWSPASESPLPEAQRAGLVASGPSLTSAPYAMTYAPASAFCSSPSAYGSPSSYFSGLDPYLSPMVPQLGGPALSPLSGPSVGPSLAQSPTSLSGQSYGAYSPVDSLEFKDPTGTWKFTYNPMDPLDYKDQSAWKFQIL
# How it was run: as §1
# ETV1 = ETV1 (Homo sapiens, UniProt P50549 1-477); conditions: protein: recombinant; tags: N-terminal GST; dsDNA, one strand shown
# ETV1, sequence (P50549 whole entry): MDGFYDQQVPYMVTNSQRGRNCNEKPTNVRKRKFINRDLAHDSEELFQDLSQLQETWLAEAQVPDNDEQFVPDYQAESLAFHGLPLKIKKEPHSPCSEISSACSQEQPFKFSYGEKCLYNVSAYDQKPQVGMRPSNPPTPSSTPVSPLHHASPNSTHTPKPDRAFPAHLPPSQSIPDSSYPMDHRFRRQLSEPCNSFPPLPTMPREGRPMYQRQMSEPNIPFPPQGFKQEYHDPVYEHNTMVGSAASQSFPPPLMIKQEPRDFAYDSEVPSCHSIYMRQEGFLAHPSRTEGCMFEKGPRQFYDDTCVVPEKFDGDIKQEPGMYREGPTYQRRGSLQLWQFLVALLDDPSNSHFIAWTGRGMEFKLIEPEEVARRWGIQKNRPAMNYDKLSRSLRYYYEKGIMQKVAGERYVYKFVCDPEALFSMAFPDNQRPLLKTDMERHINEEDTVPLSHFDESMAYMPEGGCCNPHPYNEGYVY
# How it was run: as §1
sequence,measurement,setting,value
GAACTC,binding signal,FLI1,"1.28 fold enrichment (6-mer frequency, TF over GST control)"
same,binding signal,ELK1,"1.22 fold enrichment (6-mer frequency, TF over GST control)"
same,binding signal,GABPA,"1.31 fold enrichment (6-mer frequency, TF over GST control)"
same,binding signal,ERG,"1.26 fold enrichment (6-mer frequency, TF over GST control)"
same,binding signal,ELF1,"1.29 fold enrichment (6-mer frequency, TF over GST control)"
same,binding signal,EHF,"1.28 fold enrichment (6-mer frequency, TF over GST control)"
same,binding signal,SPI1,"1.39 fold enrichment (6-mer frequency, TF over GST control)"
same,binding signal,SPIB,"1.28 fold enrichment (6-mer frequency, TF over GST control)"
same,binding signal,ELK3,"1.33 fold enrichment (6-mer frequency, TF over GST control)"
same,binding signal,FEV,"1.28 fold enrichment (6-mer frequency, TF over GST control)"
same,binding signal,ETV5,"1.29 fold enrichment (6-mer frequency, TF over GST control)"
same,binding signal,HSF1,"1.25 fold enrichment (6-mer frequency, TF over GST control)"
same,binding signal,SPIC,"1.32 fold enrichment (6-mer frequency, TF over GST control)"
same,binding signal,ELF4,"1.26 fold enrichment (6-mer frequency, TF over GST control)"
same,binding signal,ELK4,"1.14 fold enrichment (6-mer frequency, TF over GST control)"
same,binding signal,ETV2,"1.1 fold enrichment (6-mer frequency, TF over GST control)"
same,binding signal,ELF3,"1.29 fold enrichment (6-mer frequency, TF over GST control)"
same,binding signal,CRX,"1.02 fold enrichment (6-mer frequency, TF over GST control)"
same,binding signal,ETV1,"1.35 fold enrichment (6-mer frequency, TF over GST control)"
